# ATG4B inh – ATG4B (human) cysteine protease inhibition; Q9Y4P1; ATG4B cleavage of LC3-PLA2, NBD-HPC fluorescence, 1 h; inhibition, % at 8.33 µM; actives 0.51% (n = 340,000); AID 504462; in the data active = inhibition above about 40%
# Target sequence (Q9Y4P1 whole entry, looked up): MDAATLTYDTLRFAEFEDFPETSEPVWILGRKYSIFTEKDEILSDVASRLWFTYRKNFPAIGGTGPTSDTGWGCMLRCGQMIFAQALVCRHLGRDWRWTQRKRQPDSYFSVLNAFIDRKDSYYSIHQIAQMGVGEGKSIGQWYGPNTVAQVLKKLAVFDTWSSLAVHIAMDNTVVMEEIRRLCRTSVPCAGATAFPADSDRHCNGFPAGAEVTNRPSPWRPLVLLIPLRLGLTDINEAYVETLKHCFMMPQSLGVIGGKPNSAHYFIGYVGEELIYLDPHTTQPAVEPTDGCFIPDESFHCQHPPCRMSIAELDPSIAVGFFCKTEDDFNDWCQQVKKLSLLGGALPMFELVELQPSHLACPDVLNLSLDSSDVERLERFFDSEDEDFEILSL
# F508del corr – CFTR F508del correction in bronchial cells. actives 0.36% (n = 350,000). activity (quench increase), % at 7.58 µM. CFBE cells, YFP halide quenching; stimulated with forskolin plus potentiator P3; % fluorescence drop versus neutral controls;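 active = mean added fluorescence quench of at least 8% versus neutral control, with both replicates also reaching 8%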;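 note: cells transiently co-express mutant CFTR-F508del with the halide-sensitive YFP; corrector assay measuring rescue of mutant channel to the surface after 24 h compound exposure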
# MPTP block – inhibitors of mitochondrial permeability transition pore | isolated mouse mitochondria, Ca2+ swelling absorbance, 30 min | inhibition, % at 10 µM | actives 1.4% (n = 360,000) | AID 602449;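 active = inhibition of 50% or more, scaled per plate between neutral and stimulator controls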;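 note: 0% = DMSO wells given calcium and 100% = 1 mM EGTA wells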
# SKN-1 block – blocks SKN-1 activity in C. elegans | AID 624304 | actives 0.49% (n = 360,000) | C. elegans VP596 Pgst-4::GFP/RFP ratio, acrylamide-induced, 24 h | inhibition, % at 21.8 µM;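 active = interference check ratio from 0.5 to 1.5 plus GFP to RFP signal ratio inhibition reaching or exceeding a fixed threshold, cut at about 30% in these data, passing the limit was not always enough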
# NRP1-CendR mod – alters CendR peptide binding to human NRP-1; O14786; FAM-RPARPAR peptide binding to NRP-1, fluorescence polarization; inhibition, % at 25 µM; actives 0.85% (n = 360,000); AID 602438;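 active = inhibition or corrected inhibition above about 18%, plus a signal ratio from 0.5 to 1.5, limit read from the data, passing the limit was not always enough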
# Rh123 counter – mitochondrial membrane potential, counter-screen; shares compounds with MPTP block; isolated mitochondria, Rhodamine 123 fluorescence; inhibition, % at 10 µM; actives 78% (n = 5,000); in the data active = inhibition above about 22%;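 note: 0% = DMSO vehicle and 100% = positive control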
# MPTP abs DR – dose response confirmation of mitochondrial permeability transition pore inhibitors | shares compounds with MPTP block | isolated mitochondria swelling, absorbance | IC50, µM | actives 58% (n = 780) | AID 651561; in the data active = IC50 below about 20 µM
# MPTP cs DR – MPTP inhibitor counter-screen activity, dose response; actives 49% (n = 780); shares compounds with MPTP block; IC50, µM; isolated mitochondria counterscreen, fluorescence read-out; in the data active = IC50 below about 80 µM
# Starred values were filed as active, the others as inactive; i = inactive; ? = inconclusive; . = no result given; ! = not confirmed by another sample. Rows were chosen to be rich in hits. Some 2.7% of all compounds tested hit in one or more screens of this group.
SMILES,ATG4B inh,F508del corr,MPTP block,SKN-1 block,NRP1-CendR mod,Rh123 counter,others
CCOc1ccccc1CNS(=O)(=O)c1ccc(-c2cnc(C3CC3)o2)cc1,-7.2,6.1,50.8*,18.0,12.0,84.3*,
COc1ccc2cc(CN(Cc3cccnc3)Cc3nnnn3Cc3ccccc3)c(=O)[nH]c2c1,-16.7,3.1,.,.,.,.,
COc1ccc(-c2nc(CCNC(=O)c3cccs3)cs2)cc1,-13.0,-0.7,64.0*,-11.8,-4.7,15.2,MPTP abs DR=i;MPTP cs DR=46.7*
COc1ccc(C(=O)/C(C#N)=N/Nc2cccc([N+](=O)[O-])c2)cc1,2.8,?,94.5*,-1.9,11.7,80.7*,
FC(F)(F)c1cccc(NC(=S)NCc2ccc(Cl)cc2)c1,13.9,.,78.4*,-1.1,-0.3,88.4*,
CC(C)NC(=O)Nc1ccc2c(c1)CC(=O)N([C@@H](C)CO)C[C@H](C)[C@H](CN(C)Cc1ccc(-c3ccccc3)cc1)O2,.,-2.9,.,.,.,.,
C=C1CCN([C@@H](CC(C)C)C(=O)NCc2ccco2)S(=O)(=O)c2ccccc21,8.8,3.6,1.0,-7.9,11.3,.,
CCN(CC)c1ccc(/C=C2\C(=O)c3ccc(C(=O)O)cc3C2=O)cc1,-2.0,.,70.4*,36.3*,131.5,-32.6,
O=C(COc1ccccc1/C=C1\SC(=S)NC1=O)Nc1ccc(F)cc1,-0.6,.,61.0*,3.1,-22.5,77.6*,
N#Cc1ccc(-c2ccc3c(c2)[C@@H]2[C@@H](CCN2C(=O)c2ccc4c(c2)OCO4)[C@H](CO)N3)cc1,.,3.0,.,.,.,.,
CO[C@@H]1CN(C)C(=O)c2cc(NC(=O)C3CC3)ccc2OC[C@@H](C)N(C(=O)Cc2ccccn2)C[C@@H]1C,.,1.9,.,.,.,.,
C#CCOCCOCCOCCNc1nc(N2CCN(C(=O)[C@H](CCCN=C(N)N)n3cc(C(N)[C@H](C)CC)nn3)CC2)nc(N2CCN(C(=O)[C@H](CCCN=C(N)N)n3cc(C(N)[C@@H](C)CC)nn3)CC2)n1 (stereo not given in full),-8.7,.,-3.5,2.6,-4.5,.,
COc1ccc2c3c(n(C)c2c1)[C@H](CO)N(Cc1ccccc1F)CC31CN(C(=O)C2CCOCC2)C1,.,-2.0,.,.,.,.,
CCCCc1ccc(NC(=S)NCc2cccs2)cc1,24.7,.,84.3*,18.0,-13.1,79.9*,
Cc1ccc(S(=O)(=O)Nc2cccc3c2O[C@H](CN(C)C(=O)Nc2ccccc2)[C@H](C)CN([C@H](C)CO)C3=O)cc1,.,-0.8,.,.,.,.,
C[C@@H]1CN([C@@H](C)CO)C(=O)c2ccccc2-c2ccccc2CO[C@H]1CN(C)C(=O)[C@@H]1CCCN1C,.,-2.4,.,.,.,.,
O=C(NC(Nc1nc2ccc([N+](=O)[O-])cc2s1)(C(F)(F)F)C(F)(F)F)c1cccnc1,-5.5,0.1,86.8*,16.6,-32.1,97.3*,
Fc1cc(NC(=S)NCc2ccc(CNC(=S)Nc3ccc(Cl)c(F)c3)cc2)ccc1Cl,-6.4,0.0,92.4*,5.5,3.2,73.1*,
CN1/C(=C\C=C2/SC(=S)N(CC(=O)O)C2=O)C(C)(C)c2ccccc21,-64.6,16.2*,75.1*,56.2,135.8,12.4,
Cc1sc2ncnc(N3CCN(CCOc4ccc(Cl)cc4)CC3)c2c1C,-1.1,2.6,100.2*,-9.3,1.9,101.8*,
Cc1cc2oc(C(=O)Nc3ccc(S(=O)(=O)Nc4nccs4)cc3)cc(=O)c2cc1Cl,10.6,.,4.7,1.5,-52.5,.,
CCC(=O)N1[C@H](C(=O)NCc2ccc(F)cc2)[C@@H](CO)[C@@H]2Cn3c(ccc(C4=CCCC4)c3=O)[C@@H]21,.,1.0,.,.,.,.,
COC(=O)CCC(=O)Nc1ccccc1C(N)=O,-6.2,.,0.9,-7.8,-0.5,.,
O=S(=O)(c1cccc2cnccc12)N1CCNCC1,7.0,0.6,-0.8,2.4,-5.3,.,
O=[N+]([O-])c1cc(-c2ccccc2)cc([N+](=O)[O-])c1O,5.1,0.8,77.7*,-11.5,16.7,89.1*,
SMILES,ATG4B inh,F508del corr,MPTP block,SKN-1 block,NRP1-CendR mod,Rh123 counter,others
CCN(Cc1ccccc1)CC(O)COC(c1ccc(OC)cc1)c1ccc(OC)cc1 (stereo not given),3.3,2.4,79.3*,12.7,-3.4,0.1,MPTP abs DR=>100;MPTP cs DR=54.3*
Cc1cc(C(C)(C)C)cc(S(=O)(=O)Nc2cccc(C(=O)O)c2)c1C,-2.3,1.3,-1.6,0.9,-6.8,.,
COc1ccc(S(=O)(=O)Nc2ccc3c(c2)CC(=O)N([C@H](C)CO)C[C@@H](C)[C@H](CN(C)C)O3)cc1,.,-1.4,.,.,.,.,
COc1ccccc1C(=O)Nc1ccc2c(c1)OC[C@H](C)N(CC1CC1)C[C@H](C)[C@@H](OC)CN(C)C2=O,.,0.0,.,.,.,.,
Cc1ccccc1-c1cnc2c(c1)C(=O)N([C@@H](C)CO)C[C@@H](C)[C@H](CN(C)C(=O)c1ccccc1)O2,.,-2.6,.,.,.,.,
Cc1occc1-c1nnc(SCC(=O)NCc2ccco2)n1CC(C)C,-7.8,.,62.9*,3.8,-31.4,6.2,MPTP abs DR=i;MPTP cs DR=>80
CN1CCN(C(=O)C[C@@H]2CC[C@H]3[C@@H](COC[C@@H](O)CN3Cc3ccc(Oc4ccccc4)cc3)O2)CC1,.,-0.8,.,.,.,.,
Cc1cccc(C(=O)NNC2=C(C(=O)C(F)(F)F)CCC2)c1O,20.1,.,92.8*,22.9,58.2*,92.1*,
Cc1cc(OCC(=O)Nc2ccc(Br)cc2)cc2c1C(=O)CC(C)(C)O2,-2.4,0.0,61.8*,7.1,2.0,67.5*,
COc1ccccc1CC(=O)Nc1ccc([N+](=O)[O-])cc1O,-9.9,3.0,53.7*,-1.1,3.7,81.8*,
CCc1ccc(Nc2cc(=O)n(C3CCCCC3)c(=O)[nH]2)cc1,0.8,.,63.2*,13.4,-12.0,106.7*,
C[C@H](CO)N1C[C@H](C)[C@H](CN(C)S(C)(=O)=O)OCCCC[C@H](C)Oc2ccc(NS(=O)(=O)c3ccc(F)cc3)cc2C1=O,.,-0.4,.,.,.,.,
O=c1[nH]c(-c2ccc(F)cc2)nc2c1sc(=S)n2-c1ccccc1,-3.5,.,55.6*,8.6,-15.8,8.1,MPTP abs DR=i;MPTP cs DR=<2.5*
O=C(Nc1cccc(C(F)(F)F)c1)OCCN1CCN(Cc2ccccc2)CCC1=O,-11.2,5.6,98.3*,-5.0,22.9*,89.8*,
CC1CCN(S(=O)(=O)c2ccc([N+](=O)[O-])cc2)CC1,-1.2,0.8,2.2,0.9,1.7,.,
Cc1ccccc1Oc1cc(NC(=O)Cn2cnc([N+](=O)[O-])c2)cc([N+](=O)[O-])c1,-14.2,-1.4,4.1,0.8,-3.4,.,
CCCOC(=O)c1ccc(OCC(O)Cn2c(C)nc3ccccc32)cc1 (stereo not given),-22.1,3.5,52.6*,-9.3,-1.1,102.5*,
CCCCc1ccc(NC(=S)NCc2ccc(OC)cc2)cc1,-10.7,1.1,56.8*,7.7,0.3,75.3*,
CCCCNc1c(-c2ccc(OC)c(SC3CCCCC3)c2)nc2ccc(C)cn12,21.8,1.4,76.4*!,0.3,-23.5,98.1*,
COCCC(=O)N1CCC(Oc2ccc(C(=O)NCCSC)cc2)CC1,-1.2,0.5,0.2,7.9,4.8,.,
CC1=NN(c2ccccc2)C(=O)/C1=C/c1c(O)n(-c2ccc(F)cc2)[nH]c1=O,12.4,.,61.4*,-7.0,-9.6,12.7,
Cc1cccc(CC(Cc2nc3ccccc3[nH]2)c2nc3ccccc3[nH]2)c1 (stereo not given),-5.1,.,88.8*,6.3,0.9,109.8*,
